An excerpt weighted towards active compounds, which were near 8.3% of everything screened.
HCV inhibitor: inhibitors of hepatitis C virus infection; Huh7.5.1 HCVcc-Cre infection, luciferase reporter, 44 h; 340,000 compounds, 3.4% hits; Potency, µM (titrated, usually from 41.8 µM), for the others: top-dose activity change, negative = inhibition, most hits filed as inhibitors; note: potency is the fitted concentration of half-maximal effect
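1,000 cells/well; 4 h culture; + compound; + HCVcc-Cre (~0.5 moi); 44 h; luciferase substrate, RT 15 min; read 15 sec.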
HCMV inh: blocks human cytomegalovirus replication. HFF cells, HCMV-luciferase reporter, 72 h; stronger effect = lower value. activity change, negative = inhibition, % at 57.5 µM. 410,000 compounds, 4.5% hits. AID 1259415; in the data active = activity change below about -60%; inconclusive = no clear call, values can overlap the other calls; inactive = above about -39%
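Inhibition of viral replication was scored as loss of reporter luminescence in HFFs infected with HCMV-luciferase (MOI 1 PFU/cell) for 72 h; compounds tested at 2 doses, normalized to buffer and Salinomycin controls.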
Giardia FBPA inh-1: inhibitors of Giardia lamblia fructose-1,6-bisphosphate aldolase; A8B2U2; purified Giardia FBPA; Potency, µM (highest dose often 59.6 µM), for the others: at the top dose activity, negative = inhibition, actives largely listed as inhibitors; 290,000 compounds, 0.71% hits; AID 2451; note: potency is the fitted concentration of half-maximal effect; nearly all actives have a fitted effect of over 55% in size
Target sequence (A8B2U2 whole entry, looked up): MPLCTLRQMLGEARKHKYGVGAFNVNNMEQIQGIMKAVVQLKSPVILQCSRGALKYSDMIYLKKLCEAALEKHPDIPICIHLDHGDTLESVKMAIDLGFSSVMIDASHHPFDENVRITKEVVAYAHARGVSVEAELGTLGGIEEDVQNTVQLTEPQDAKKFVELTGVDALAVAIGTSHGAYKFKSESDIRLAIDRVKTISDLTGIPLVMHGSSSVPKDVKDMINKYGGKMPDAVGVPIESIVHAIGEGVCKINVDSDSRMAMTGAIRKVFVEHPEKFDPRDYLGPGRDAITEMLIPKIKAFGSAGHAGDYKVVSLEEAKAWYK
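Giardia FBPA (40 nM reagent) was preincubated 10 min at RT with compound (up to 57.5 uM final), then substrate plus GAPDH/TPI/NAD/arsenate coupling system with diaphorase/resazurin was added; resorufin fluorescence (525/598 nm) was read after 20 min.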
MARV entry inh: Marburg virus entry inhibition; Marburg virus pseudotyped entry inhibition, cell reporter; Potency, µM (titrated, usually from 37.8 µM), inactives show top-dose activity change, negative = inhibition, most hits filed as inhibitors; 300,000 compounds, 1.8% hits; calls by dose curve; tested in HEK293 cells; note: potency is the fitted concentration of half-maximal effect
FMDV inh: antivirals against foot and mouth disease virus; FMDV antiviral cell-based qHTS; 410,000 compounds, 1.2% hits; Potency, µM (series often up to 57.9 µM), without a hit: top-dose activity change, negative = inhibition, most hits filed as inhibitors; AID 1159524; calls by dose curve; tested in HEK293T cells; note: read-out not given here; potency is the fitted concentration of half-maximal effect; nearly all actives have a fitted effect of over 45% in size
Lassa entry inh: Lassa virus entry inhibition; Potency, µM (highest dose often 37.9 µM), for the others: at the highest dose activity change, negative = inhibition, hits mostly inhibitors; Lassa virus pseudotype entry inhibition, cell reporter; 300,000 compounds, 1.2% hits; calls by dose curve; tested in HEK293 cells; note: potency is the fitted concentration of half-maximal effect; nearly all actives have a fitted effect of over 50% in size
Giardia growth: blocks growth of Giardia lamblia trophozoites | Giardia lamblia trophozoite growth inhibition | 1,500 compounds, 5% hits | shares compounds with Giardia FBPA inh-1 | Potency, µM (highest dose often 57.5 µM), without a hit: at the highest dose activity change, negative = inhibition, usual class: inhibitors;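 note: potency is the fitted concentration of half-maximal effect; trophozoites exposed to compound for 48 h at 37 °C; nearly all actives have a fitted effect of over 70% in size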
Mammal cell tox: counter-screen for Giardia aldolase inhibitors: mammalian cell toxicity; Potency, µM (series often up to 57.5 µM), for the others: at the top dose viability change, negative = toxicity, hits mostly inhibitors; mammalian cell viability counter-screen, qHTS; shares compounds with Giardia FBPA inh-1; 1,500 compounds, 4% hits;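 note: Chinese hamster ovary cells used as mammalian cytotoxicity surrogate; viability measured as cellular ATP by luminescence; potency is the fitted concentration of half-maximal effect; compound exposure lasted 48 h before reading; nearly all actives have a fitted effect of over 60% in size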
Giardia FBPA inh-2: confirmation of Giardia fructose-bisphosphate aldolase inhibitors; purified Giardia aldolase enzyme activity, qHTS; Potency, µM (titrated, usually from 57.5 µM), without a hit: at the top dose activity change, negative = inhibition, actives largely listed as inhibitors; 1,500 compounds, 5% hits; shares compounds with Giardia FBPA inh-1; AID 2787; note: potency is the fitted concentration of half-maximal effect; nearly all actives have a fitted effect of over 45% in size
Rabbit aldolase: blocks rabbit muscle aldolase in Giardia aldolase selectivity test | shares compounds with Giardia FBPA inh-1 | Rabbit muscle FBPA enzyme inhibition, selectivity counter-screen | Potency, µM (series often up to 57.5 µM), without a hit: top-dose activity, negative = inhibition, hits mostly inhibitors | 1,500 compounds, 4% hits; note: potency is the fitted concentration of half-maximal effect; nearly all actives have a fitted effect of over 60% in size
Target sequence (P00883 whole entry, looked up): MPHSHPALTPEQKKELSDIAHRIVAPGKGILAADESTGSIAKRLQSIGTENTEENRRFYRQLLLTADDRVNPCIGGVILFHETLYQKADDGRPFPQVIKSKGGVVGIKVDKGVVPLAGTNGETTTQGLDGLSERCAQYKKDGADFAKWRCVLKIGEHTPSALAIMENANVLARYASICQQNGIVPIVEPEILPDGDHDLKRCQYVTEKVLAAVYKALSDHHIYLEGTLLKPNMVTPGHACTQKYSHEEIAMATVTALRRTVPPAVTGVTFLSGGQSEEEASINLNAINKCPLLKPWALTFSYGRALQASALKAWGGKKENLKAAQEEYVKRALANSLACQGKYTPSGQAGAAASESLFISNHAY
GAPDH coupling: GAPDH inhibition flagged for Giardia aldolase hits | 1,500 compounds, 6% hits | shares compounds with Giardia FBPA inh-1 | GAPDH coupling enzyme counterscreen, biochemical, qHTS | Potency, µM (titrated, usually from 57.5 µM), for inactives: at the highest dose activity change, negative = inhibition, hits mostly inhibitors; note: potency is the fitted concentration of half-maximal effect; nearly all actives have a fitted effect of over 55% in size
Numbers without * were called inactive; u = inconclusive; x = not tested or not shown; [ ] = dose if it differs, or a comment. Unless noted, calls come from the whole dose curve; as a rule, active = well fitted curve in the direction sought with a large enough effect; inconclusive = small, poorly fitted or top-dose-only effect, or another doubt; inactive = no such curve, though single readings can be large; an effect the other way counts as inactive or inconclusive. % is set by controls: 0 for no effect and ±100 for the full control effect.

SMILES	HCV inhibitor	HCMV inh	Giardia FBPA inh-1	MARV entry inh	FMDV inh	Lassa entry inh	Giardia growth	Mammal cell tox	Giardia FBPA inh-2	Rabbit aldolase	GAPDH coupling
COCCN(C(=S)Nc1ccc(OC)c(Cl)c1)C1CCN(C(C)C)CC1	u	u	11.2µM*	u	-2.3%	-12.2%	u	-3.4%	-9.5%	-0.7%	-2.8%
CCOC(=O)c1ccc(N2CSC3=C(C#N)C(c4cccs4)CC(=O)N3C2)cc1 (centres undefined)	2.9%	18.1	19.9µM*	0.4%	-19.9%	x	25.0%	-17.5%	-13.1%	-22.8%	-7.3%
Cc1ccc(/C=C2\SC(=S)N(CC3CCCO3)C2=O)o1 (centres undefined)	-5.5%	-85.3*	17.7µM*	20.7%[46.1 µM]	31.9%	-2.4%	-22.1%	10.3%	-22.8%	-10.2%	-17.7%
CN(C)C(=S)SSC(=S)N(C)C	1.9%	-98.5*	39.8µM*	x	0.0%	x	14.1µM*	4.47µM*	u	u	39.8µM*
CCOC(=O)CSc1nc2cc3c(cc2c(=O)n1CCCCCC(=O)NCc1ccc(OC)cc1)OCO3	x	28.9	x	x	-9.2%	4.4%[46.1 µM]	x	x	x	x	x
C/C(=N\Nc1nc2ccccc2s1)c1ccc2c(c1)OCO2	u	116.7	-3.6%	-9.1%	25.8%	u	x	x	x	x	x
CCOc1cc(/C=C2\SC(N)=NC2=O)ccc1O	25.8%	12.0	7.94µM*	15.0%[46.1 µM]	-8.9%	7.8%[46.1 µM]	-13.5%[10.4 µM]	-4.2%	-12.5%	-0.6%	0.6%
CN(C)CCn1c(NCc2ccc3c(c2)OCO3)nc2ccccc21	5.4%	14.7	28.2µM*	x	-14.3%	x	u	-14.1%	4.9%	6.5%	9.2%
N#CC1=C2SCN(c3ccc(F)cc3)CN2C(=O)CC1c1cccc(F)c1 (centres undefined)	-1.4%	-92.8*	7.06µM*	x	-2.2%	x	11.8%	4.9%	-27.8%	u	-25.5%
CCN(c1ccccc1)S(=O)(=O)c1ccc(C(=O)Nc2nnc(CSC)o2)cc1	u	-95.4*	15.8µM*	x	-22.2%	x	4.9%[10.4 µM]	-3.4%	4.8%	18.2%	12.8%
Cc1ccccc1-c1nc(NCCN2CCOCC2)c2ccccc2n1	x	x	-5.5%	x	-6.2%	x	x	x	x	x	x
C1=CCC(CN2CCN(C3CCCCCC3)CC2)CC1 (centres undefined)	u	-29.3	14.1µM*	u	-3.7%	u	-10.2%	5.5%	1.3%	-1.7%	-0.3%
COc1ccccc1Nc1ncc(C(=O)N2CCC(C(N)=O)CC2)c2ccccc12	-4.6%	40.2	u	19.3%	12.7%	1.7%	x	x	x	x	x
CC(C)C1(C)C(=O)N=C2C3=C(CCCC3)C(=O)N21 (centres undefined)	x	x	x	16.7%[46.1 µM]	x	x	x	x	x	x	x
COc1ccc(/C=N/Nc2nnc(-c3ncc[nH]3)c3ccccc23)cc1	-5.2%	x	0.0%	28.8%	u	18.2%	x	x	x	x	x
O=c1cnnc(N/N=C/C2CC=CCC2)[nH]1 (centres undefined)	10.1%	-39.3	19.9µM*	9.8%[46.1 µM]	16.8%	-3.3%[46.1 µM]	u	17.2%	4.6%	13.1%	5.2%
CC1(C)C2CCC(C2)C1(C)NC(=O)CN1CCN(Cc2ccccc2)CC1 (centres undefined)	7.7%	-31.9	15.8µM*	-2.7%[46.1 µM]	u	-19.1%	-0.3%[10.4 µM]	2.8%	-4.5%	4.4%	-8.6%
Nn1c(SCC(=O)Nc2ccccc2C(F)(F)F)nncc1=O	9.3%	-10.4	20µM*	-16.7%[46.1 µM]	-6.4%	-5.2%[46.1 µM]	-12.7%[10.4 µM]	9.7%	0.6%	-1.3%	8.4%
COCCN1C(=O)NC(CCc2ccccc2)C(C(C)=O)=C1C (centres undefined)	x	x	x	4.9%[14.2 µM]	x	x	x	x	x	x	x
COc1ccc(CNc2ncc(-c3cccc([N+](=O)[O-])c3)n2C)c(OC)c1OC	-22.2%	0.5	25.1µM*	x	-22.0%	x	u	-11.9%	-4.0%	-3.7%	3.8%
CCc1nnc(NC(=O)CSc2nncc(=O)n2N)s1	7.2%	-5.5	25.1µM*	x	15.3%	x	31.3%	11.3%	-4.2%	6.5%	6.6%
S=c1nc[nH]c2c1ncn2C1CCCC1	3.6%	19.9	3.97µM*	x	-0.8%	x	7.6%[38.3 µM]	-2.9%	-3.2%	-11.4%	-4.7%
O=C1C(Cl)=C(NC(=O)c2ccccc2)C(=O)C(Cl)=C1NC(=O)c1ccccc1	u	u	5.62µM*	u	28.2µM*	u	-12.4%	u	0.794µM*	3.55µM*	1.41µM*
COc1cc2c(cc1NC(=O)CSc1nnnn1-c1ccccc1)oc1ccccc12	-6.1%	3.4	-5.2%	u	-28.4%	u	x	x	x	x	x
C[C@H]1[C@@H](NC(=O)NCCCc2ccccc2)CC[C@@]23CCCN2C(=O)CCC[C@@H]13	x	-16.7	x	x	x	x	x	x	x	x	x
SMILES	HCV inhibitor	HCMV inh	Giardia FBPA inh-1	MARV entry inh	FMDV inh	Lassa entry inh	Giardia growth	Mammal cell tox	Giardia FBPA inh-2	Rabbit aldolase	GAPDH coupling
Cc1ccc(N2C(=O)CS(=O)(=O)C23C(=O)N(Cc2ccccc2C)c2ccccc23)cc1Cl (centres undefined)	x	-7.9	x	x	-24.8%	u	x	x	x	x	x
CCOc1ccc(C(C)=O)cc1Cc1c(O)[nH]c(=S)[nH]c1=O	11.8%	-7.1	22.4µM*	x	-14.8%	x	-16.0%	1.1%	-8.3%	1.5%	-16.4%
Cc1ccc(CCNC(=O)C2CCN(S(=O)(=O)c3ccc4c(c3)CCC(=O)N4)CC2)cc1	2.3%	8.6	7.5%	-0.1%	-15.2%	-0.1%	x	x	x	x	x
CSc1ccc(CNc2ncc(-c3cccc([N+](=O)[O-])c3)n2C)cc1	u	-18.0	20µM*	x	-22.9%	x	u	-8.7%	-2.9%	-2.5%	6.6%
NN1C(=O)/C(=C2/Sc3ccccc3N2CCCS(=O)(=O)O)SC1=S	9.1%	-21.3	17.8µM*	x	4.0%	x	13.6%[10.4 µM]	14.6%	10.5%	8.5%	-9.1%
O=C(CNCc1cccs1)Nc1ccc(N2CCCCCC2)cc1	1.7%	-27.9	17.7µM*	0.8%[46.1 µM]	12.9%	15.6%[46.1 µM]	u	-11.1%	-15.5%	-13.6%	-13.2%
COc1ccc(C2C=C(c3ccccc3)Nc3nc(NC(=O)c4cccc([N+](=O)[O-])c4)nn32)cc1 (centres undefined)	x	-8.1	x	-10.9%[46.1 µM]	16.1%	15.6%[46.1 µM]	x	x	x	x	x
COc1ccc(C2CC(=O)Oc3c(C(CCN4CCCC(C)C4)c4cc(OC)c(OC)c(OC)c4)c(OC)cc(OC)c32)cc1 (centres undefined)	x	x	0.8%	x	x	x	x	x	x	x	x

Screening data from PubChem.
